Data as given in PubChem BioAssay (NCI).
The panel holds about 83,000 compounds, 20% with a hit somewhere; the sample as a whole holds those more often.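 Percent growth is the endpoint: 0 to 100 indicates growth inhibition (40 means 60% inhibition), 0 means no net growth, and negative values indicate cell death.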 Unmarked numbers belong to inactive results. The source made the active and inactive calls. Rule for the calls: active = growth percent below 10; inactive = the rest.

Columns and labels:
Experiment in all cases: NCI-60 one-dose screen, 48 h (100 = growth as untreated, 0 = no growth, -100 = all killed)
Details in all cases: 10 µM unless noted
[1] = system: NCI-H23 lung
[2] = system: NCI-H226 lung
[3] = system: NCI-H322M lung
[4] = system: HOP-62 NSCLC
[5] = system: NCI-H460 lung
[6] = system: HOP-92 NSCLC
[7] = system: NCI-H522 lung
[8] = system: A549/ATCC NSCLC
[9] = system: 786-0 renal
[10] = system: COLO 205 colon

| SMILES | growth [1] | growth [2] | growth [3] | growth [4] | growth [5] | growth [6] | growth [7] | growth [8] | growth [9] | growth [10] |
| --- | --- | --- | --- | --- | --- | --- | --- | --- | --- | --- |
| O=C1c2ccccc2C(=O)c2c1oc1c2c(=O)[nH]c2ccc(Cl)cc21 | 21.2% | -28.8% (active) | 14% | -38.7% (active) | -69.7% (active) | -37.2% (active) | -16.8% (active) | -0.0514% (active) | 2.5% (active) | 85.7% |
| O=C(/C(=C/c1ccc([N+](=O)[O-])cc1)SCc1ccc(F)cc1)c1ccc(Cl)cc1 | 58.9% | 64.6% | 98.1% | 76.8% | 82.4% | 69.6% | -41.4% (active) | 86.8% | 82.5% | 64% |
| C[C@H]1[C@H](C)CC[C@]2(C(=O)OCCCC[P+](c3ccccc3)(c3ccccc3)c3ccccc3)CC[C@]3(C)C(=CC[C@@H]4[C@@]5(C)CC[C@H](OC(=O)C(Cl)Cl)C(C)(C)[C@@H]5CC[C@]43C)[C@H]12 | -48.3% (active) | -78.8% (active) | -10.6% (active) | -65% (active) | -83.8% (active) | -70.1% (active) | -55% (active) | -41.9% (active) | -83.5% (active) | -84.9% (active) |
| Cc1[nH]c2ncnc(Oc3ccc(NC(=O)Nc4ccc(Cl)c(C(F)(F)F)c4)cc3)c2c1C | 56.7% | 75.1% | 69.6% | 59.3% | 36.1% | 91.9% | 25.3% | 45.3% | 84% | 60.3% |
| O=C(CN1N=C(c2ccc(F)cc2)CCC1=O)Nc1nc2ccccc2s1 | -26.2% (active) | 41.7% | 95.1% | -23.7% (active) | 51.3% | -77.1% (active) | -73.5% (active) | -48.8% (active) | -90.2% (active) | 87.2% |
| COc1cc2c(cc1OCCCOc1cc3c(cc1OC)C(=O)N1CC(F)(F)C[C@H]1C=N3)N=C[C@@H]1CC(F)(F)CN1C2=O | 5.01% (active) | -20.1% (active) | 29% | 11.1% | 7.32% (active) | -35.4% (active) | -26.4% (active) | 36.1% | -22.8% (active) | 3.85% (active) |
| CCC1S/C(=N\N=C(/C)c2ccc[nH]2)N(c2ccccc2)C1=O (stereo not given) | 98.8% | 132% | 90.8% | 108% | 104% | 70.5% | 27.2% | 82.6% | 117% | 127% |
| COc1ccc(C(C)c2cc(OC)c(OC)c(OC)c2)cc1 (stereo not given) | 28.9% | 80.2% | 44.6% | 35.4% | 4.97% (active) | 49% | 9.34% (active) | 18.6% | 22.6% | -15.2% (active) |
| COC(=O)/C=C1\SC(=Nc2ccc(F)cc2)N(CCc2c[nH]c3ccccc23)C1=O | 85.3% | 91.2% | 101% | 104% | 104% | 106% | 68.3% | 79% | 104% | 126% |
| CC(=O)c1cc2c(N)c(C(=O)Nc3ccccn3)sc2nc1C | 87.3% | 86.8% | 73.6% | 88.3% | 45.6% | 75.2% | 77% | 48.7% | 88.2% | 40.6% |
| C/C(=N\NC(=O)c1ccncc1)c1ccc(N)cc1 | 101% | 102% | 91.5% | 95.8% | 99.3% | 80.6% | 75.4% | 90.6% | 99% | 117% |
| O=c1[nH]c2ccccc2cc1-c1nc2ccc(Cl)cc2[nH]1 | 53.5% | 55.2% | 50.3% | 67.2% | 18% | 7.43% (active) | 38.2% | 40.1% | 52.8% | 52.2% |
| O=C1Nc2ccc(Cl)cc2/C1=N/c1nc(-c2ccc(F)cc2)cs1 | 44% | 75% | 65.7% | 54.1% | 34.1% | 34.3% | 20.7% | 43.6% | 47.3% | 31.4% |
| COc1cc2cc(c1Cl)N(C)C(=O)C[C@H](OC(=O)[C@H](C)N(C)C(=O)CCS)C[C@]1(C)O[C@H]1[C@H](C)[C@@H]1C[C@@](O)(NC(=O)O1)[C@H](OC)/C=C/C=C(\C)C2 | 23.2% | 69.5% | 42.8% | 18.3% | 7.39% (active) | 4.28% (active) | -31.2% (active) | 16.3% | 13.8% | -65.7% (active) |
| O=C1NCc2ccc3c(-c4cccc(Cl)c4)c[nH]c3c21 | 35.5% | 89.6% | 47.6% | 22.7% | 12.9% | 52.7% | 1.89% (active) | 15.8% | 31.4% | -27% (active) |
| Cn1nc(C(F)(F)F)c(-c2cc(C(F)(F)F)cc(C(F)(F)F)c2)c1-c1ccc(OCc2ccc(Cl)cc2)cc1O | 0.56% (active) | 13.9% | 5.67% (active) | -9.87% (active) | -10.4% (active) | -20.1% (active) | -9.19% (active) | 10.5% | 2.41% (active) | -90.7% (active) |
| C#C[C@@]1(O)[C@@H](CO)O[C@@H](n2cc(I)c3c(N)ncnc32)[C@@H]1O | -14.5% (active) | 52.2% | 20% | -3.39% (active) | -25.4% (active) | -23.8% (active) | -49.6% (active) | -56.5% (active) | -24.3% (active) | -50.2% (active) |
| C#C[C@@]1(O)[C@@H](CO)O[C@@H](n2cc(Cl)c3c(N)ccnc32)[C@@H]1O | 71.9% | 96.7% | 74.6% | 120% | 25.1% | 48.2% | 75.1% | 67% | 81.2% | 63.4% |
| CN1CCN(/C=C2\CC(C(=O)NCc3ccc(Cl)cc3Cl)NC2=O)CC1 (stereo not given) | 99.5% | 85.7% | 104% | 108% | 104% | 98.8% | 98.3% | 94.2% | 116% | 116% |
| COc1ccc(NC(=O)Nc2ccc(Nc3nc(C)cc(Nc4ccc(C)cc4)n3)cc2)cc1 | -57.2% (active) | -71.4% (active) | -74.7% (active) | -94.1% (active) | -74.2% (active) | -54.1% (active) | -74.8% (active) | -83% (active) | -93.8% (active) | -78.7% (active) |
| NC(N)=NC(N)=Nc1cc2ccccc2c2ccccc12 | 44.8% | 54.3% | 53.3% | 38.3% | 21.9% | -3.37% (active) | 7.5% (active) | 41.1% | 14.4% | -59% (active) |
| Cc1cc(C)n(-c2nc(-c3cccs3)c(C#N)c(=O)[nH]2)n1 | 97.6% | 105% | 92.1% | 81.2% | 96.8% | 102% | 83.8% | 99.9% | 93.1% | 111% |
| COc1cc(C2=NN(C=O)C(c3cccc(Nc4ccnc5cc(C(F)(F)F)ccc45)c3)C2)cc(OC)c1OC (stereo not given) | 59.9% | 64.3% | 66.2% | 70.1% | 44% | 29.1% | 53.1% | 49% | 63.3% | 56.8% |
| COc1ccc(-c2cc(-c3nnc(SCC(=O)Nc4ccc(/C(C)=N\O)cc4)n3-c3ccccc3)c3cc(OC)ccc3n2)cc1 | 86.4% | 86.1% | 79% | 79.4% | 83.9% | 78.4% | 35.1% | 51.2% | 83.5% | 93.6% |
| CCO/C=N/S(=O)(=O)c1cc2c(cc1Cl)NC=NS2(=O)=O | 103% | 98.7% | 111% | 93.9% | 106% | 92.2% | 99.4% | 89% | 100% | 108% |
| CNS(=O)(=O)c1cccc(-c2ccc3c4c(n(C)c(=O)c3c2)-c2ccccc2C4=O)c1 | 43.9% | 33.1% | 92.8% | 22.2% | 7.51% (active) | 61.2% | 49.3% | 24% | 25.3% | 66.5% |
